Shown are actives, neighbours in structure and some others; about 2.8% of the full set was active somewhere.
pPAFAH FP inh – pPAFAH (human) enzyme inhibition; AID 463082; 330,000 tested, 1.5% active; inhibition, % at 3.39 µM; recombinant pPAFAH, FP-rhodamine probe fluorescence polarization;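 active = inhibition above the mean inhibition across the screen plus 3 SD, cut at about 25% in these data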;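 also: inhibitors block binding of the rhodamine activity-based probe so polarization drops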
PAFAH1B2 inh – PAFAH1B2 (human) inhibition; 340,000 tested, 1.2% active; inhibition, % at 3.39 µM; recombinant PAFAH1B2, FP-rhodamine activity probe, fluorescence polarization; P68402;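 active = inhibition above the mean of all tested compounds plus 3 SD, cut at about 24% in these data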
Fam108B counter – counter-screen for RBBP9 inhibitors: inhibitors of mouse Fam108B. recombinant Fam108B, FP-Rh probe fluorescence polarization. inhibition, % at 9.51 µM. 300,000 tested, 0.33% active. AID 1947;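 active = inhibition above the screen mean inhibition plus 3 SD, computed separately per campaign, cut at about 18% in these data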;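 also: inhibitors lower polarization as less probe binds the enzyme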
PAFAH2 inh – inhibitors of human PAFAH2; Q99487; recombinant PAFAH2, FP-rhodamine activity probe, fluorescence polarization; inhibition, % at 3.39 µM; 340,000 tested, 0.99% active; AID 492956;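 active = inhibition above the mean over all tested compounds plus 3 SD, cut at about 30% in these data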;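 also: inhibitors block probe labeling of enzyme so polarization drops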
PAFAH1B3 FP inh – PAFAH1B3 (human) inhibition | 340,000 tested, 0.28% active | recombinant PAFAH1B3, FP-rhodamine probe, fluorescence polarization | AID 492972 | inhibition, % at 3.39 µM;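 active = inhibition above the screen-wide average of all tested compounds plus 3 SD, cut at about 25% in these data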
PME-1 primary – PME-1 (human) inhibition; Q9Y570; recombinant PME-1, FP-Rh probe fluorescence polarization; 320,000 tested, 0.53% active; AID 2130; inhibition, % at 5.9 µM;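 active = inhibition above the campaign mean of all compounds plus 3 SD, cut at about 26% in these data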;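 also: competitive labeling of PME-1 active site by serine hydrolase directed probe; inhibitors block probe labeling so polarization falls and inhibition rises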
Target sequence (Q9Y570 whole entry, looked up): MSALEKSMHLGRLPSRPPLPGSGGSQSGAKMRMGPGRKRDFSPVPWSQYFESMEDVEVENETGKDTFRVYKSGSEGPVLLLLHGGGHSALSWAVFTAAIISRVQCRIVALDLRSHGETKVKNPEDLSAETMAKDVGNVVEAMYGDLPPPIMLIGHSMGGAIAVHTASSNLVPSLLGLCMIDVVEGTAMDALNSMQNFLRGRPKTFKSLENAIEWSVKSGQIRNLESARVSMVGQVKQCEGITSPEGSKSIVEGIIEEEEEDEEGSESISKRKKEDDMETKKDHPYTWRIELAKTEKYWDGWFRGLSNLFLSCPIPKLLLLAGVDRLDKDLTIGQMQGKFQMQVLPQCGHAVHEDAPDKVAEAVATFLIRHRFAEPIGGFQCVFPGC
PAFAH1B3 conf FP – confirmation of human PAFAH1B3 inhibitors; inhibition, % at 3.39 µM; shares compounds with PAFAH1B3 FP inh; recombinant PAFAH1B3, FP-Rh activity-based probe, fluorescence polarization; 390 tested, 30% active;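 active = average inhibition over triplicate runs above the hit cutoff set in the earlier primary screen, cut at about 25% in these data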
Of the large screens only hits and unclear results are named; the others gave an inactive call (follow-up assays come after a bar, where shown); ! = not confirmed by another sample.

Cc1ccc(NC(=S)Nc2nc(CC(=O)Nc3ccccc3)cs2)cc1	none
Cc1cccc(NC(=O)NNC(=O)c2ccc3ccccc3c2O)c1	PAFAH1B3 FP inh 43 (no result: pPAFAH FP inh, Fam108B counter, PME-1 primary) | PAFAH1B3 conf FP 82
O=C(CCCc1nc(-c2ccc(Cl)cc2)no1)NC1CCCCC1	none
CCOC(=O)Cc1csc(NC(=O)c2cccnc2)n1	none
CC(C)(C)c1nnc2sc(SCC(=O)c3ccc(Cl)cc3)nn2c1=O	PAFAH1B3 FP inh 26.8 | PAFAH1B3 conf FP inactive
Cn1nc(C(C)(C)C)c(NC(=O)c2ccc(F)cc2)c1C(C)(C)C	PAFAH1B3 FP inh 30.7 | PAFAH1B3 conf FP inactive
CCCOc1ccc(C(F)(F)F)cc1NC(=O)C1CC(=O)N(Cc2ccco2)C1 (centres undefined)	none (no result: Fam108B counter)
N#Cc1cc2c(nc1SCC(=O)N1CCOCC1)CCCCC2	PAFAH1B3 FP inh 26.1 | PAFAH1B3 conf FP inactive
COc1ccc(OCc2cc(C(=O)N(C)C(C)c3ccon3)no2)c(Cl)c1 (centres undefined)	none
CC(=O)c1sc(C(C)(C)C)cc1NC(=O)/C=C/C(=O)O	PAFAH1B3 FP inh 43.6 | PAFAH1B3 conf FP 35.1
CN(C(=O)c1ccccc1F)C(c1ccccc1)c1ccccc1	none
Cc1ccc(C(=O)CSc2nn3c(=O)c(C(C)(C)C)nnc3s2)cc1	none
CCn1cc(C(=O)NCCC(=O)OC)c(=O)c2cc3c(cc21)OCO3	none
Cn1c(=O)c2cc(NCc3ccccc3)nnc2n(C)c1=O	PAFAH1B3 FP inh 66.0, PME-1 primary 29.2 | PAFAH1B3 conf FP inactive
O=C(NNC(=O)c1ccc2ccccc2c1O)NC1CCCCC1	PAFAH1B3 FP inh 30 (no result: pPAFAH FP inh, Fam108B counter, PME-1 primary) | PAFAH1B3 conf FP inactive
O=S(=O)(Nc1cccc(S(=O)(=O)N2CCCCC2)c1)c1ccccc1F	none (no result: Fam108B counter, PME-1 primary)
NC(=S)NN=C1c2ccccc2-c2c(F)c(F)c(F)c(F)c21	PAFAH1B3 FP inh 51.2 (no result: pPAFAH FP inh, Fam108B counter, PME-1 primary) | PAFAH1B3 conf FP 46.0
CS/C(=N\S(=O)(=O)c1cccs1)NC(=O)CSc1nc2ccccc2s1	PAFAH1B3 FP inh 31! | PAFAH1B3 conf FP inactive
COC(=O)CCCC1=CC2=CC(=O)C(C)(OC(=O)c3cccs3)C(=O)C2=CN1c1ccccc1 (centres undefined)	none
CN(C(=O)c1cccc(NC(=O)Cc2ccc(NC(=O)C3CCCN(S(=O)(=O)c4cccc([N+](=O)[O-])c4)C3)cc2)c1)C1CCC1 (centres undefined)	none (no result: pPAFAH FP inh, Fam108B counter, PME-1 primary)
CC(C)n1cnc2c(NCc3ccccc3)cc(N[C@H](C)CO)cc21	PAFAH1B3 FP inh 42.6 (no result: Fam108B counter, PME-1 primary) | PAFAH1B3 conf FP 35.1
COC(=O)c1cccc(NS(=O)(=O)c2cccs2)c1C	none
COC(=O)c1ccccc1NC(=O)COC(=O)/C=C/c1cccs1	none (no result: Fam108B counter, PME-1 primary)
NC1=C(c2ccccc2)C(=O)NC1=O	none
Cc1ccc(S(=O)(=O)/N=C2\C=C(NS(=O)(=O)c3ccccc3)C(=O)c3ccccc32)c(C)c1	none (no result: pPAFAH FP inh, Fam108B counter, PME-1 primary)
CCOC(=O)C1CCN(c2nc(N)c3c(N)nc(SCC(=O)O)cc3c2C#N)CC1	PAFAH1B3 FP inh 36.9 (no result: pPAFAH FP inh, Fam108B counter, PME-1 primary) | PAFAH1B3 conf FP inactive
O=[N+]([O-])c1ccc(-c2nc(Nc3ccc(O)cc3)c3ccccc3n2)cc1	none (no result: pPAFAH FP inh, Fam108B counter, PME-1 primary)
Cc1ccc(CNc2ccc(O)cc2)cc1	PAFAH1B3 FP inh 39.0 (no result: pPAFAH FP inh, Fam108B counter, PME-1 primary) | PAFAH1B3 conf FP inactive

Bioassay records deposited in PubChem BioAssay by The Scripps Research Institute Molecular Screening Center.
